Assay [1] concerns DLD1. Description: cell viability (CellTiter-Glo) relative to plate median (fraction of plate median); higher = more viable cells. The note with it: 5 µM; treatment time 24 h; reporter: 7TFP. In outline:
(§1)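 Cells were seeded in 384-well plates; these were colorectal cancer lines stably transduced with lentiviral 7TFP or TCF4/Wnt firefly luciferase reporters. After 24 h, library compounds went in at a final 5 µM, and exposure lasted 24 h. Parallel plates were then read for firefly luciferase or CellTiterGlo luminescence, each well normalised to its plate median, with two independent replicates averaged.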
(In general: Cellular ATP, detected with luciferase, serves as a proxy for viable cell number.)

A further assay deals with HCT116. The description is as above. The note with it: 5 µM; treatment time 24 h; reporter: TCF4/Wnt. The essentials: as §1
In assay [2] the test system is SW480. The description is as above. The note with it: 5 µM; treatment time 24 h; reporter: 7TFP. The essentials: as §1
In assay [3] the test system is DLD1. Kind of assay: TCF/Wnt firefly luciferase reporter signal relative to plate median (fraction of plate median); higher = higher Wnt reporter signal. The note with it: 5 µM; treatment time 24 h; reporter: 7TFP. The essentials: as §1
The test system of assay [4] is SW480. The assay is described as above. The note with it: 5 µM; treatment time 24 h; reporter: 7TFP. In outline: as §1

The record followed here is the supplement of paper PMC6522484.

± gives the standard deviation of the averaged measurements.

As to `O=C1c2ccc(O)c(O)c2C(=O)c2c(O)ccc(O)c21`, the cell viability in the assay on DLD1 [1] worked out at 0.966 ± 0.048; with HCT116 it was 0.877 ± 0.023; in the assay with SW480 [2] it was 0.964 ± 0.03. Moreover, the entries for the “TCF/Wnt firefly luciferase reporter signal” value with DLD1 [3] and with SW480 [4] were 1.09 ± 0.092 and 1.1 ± 0.085, respectively.

Turning to `CN1CCCN=C1COC(=O)C(O)(c1ccccc1)C1CCCCC1` (stereo not given), the cell viability was 1 ± 0.15 with DLD1 [1], 1.15 ± 0.12 in the assay with HCT116 and 1.05 ± 0.042 in the assay on SW480 [2]. In addition, the “TCF/Wnt firefly luciferase reporter signal” value worked out at 1.08 ± 0.042 in the assay on DLD1 [3] and 1.065 ± 0.0071 in the assay on SW480 [4].

Turning to `CC(=O)Nc1ccc(OC(=O)c2ccccc2O)cc1`, the cell viability came to 0.999 ± 0.016 in the assay with DLD1 [1], 0.989 ± 0.03 in the assay with HCT116 and 0.978 ± 0.074 in the assay on SW480 [2]. Further, the “TCF/Wnt firefly luciferase reporter signal” value in the assay with DLD1 [3] worked out at 1 ± 0.095; in the assay with SW480 [4] it was 0.891 ± 0.043.

As to `COc1ccc(-c2cc(=O)c3cc(OC)ccc3o2)cc1`, the cell viability with DLD1 [1] was 0.967 ± 0.031; with HCT116, 0.964 ± 0.065; with SW480 [2] it was 0.998 ± 0.059. For the same compound, the “TCF/Wnt firefly luciferase reporter signal” value in the assay with DLD1 [3] came to 1.17 ± 0.057; in the assay on SW480 [4], 1.33 ± 0.014.

On to `NCCc1c[nH]cn1`, for which the values for the cell viability in the assay on DLD1 [1], in the assay with HCT116 and with SW480 [2] were 1.06 ± 0.028, 1.02 ± 0.021 and 1.04 ± 0.062, respectively. Besides, the “TCF/Wnt firefly luciferase reporter signal” value with DLD1 [3] was 1.12; with SW480 [4], 1.06 ± 0.014.

On to `COc1ccc2c(c1)OCC(Cc1ccc(OC)c(OC(C)=O)c1)C2=O` (stereo not given), for which the cell viability is 1.025 ± 0.0071 in the assay on DLD1 [1], 0.919 ± 0.059 in the assay with HCT116 and 1.03 with SW480 [2]. Further, the “TCF/Wnt firefly luciferase reporter signal” value came out at 0.969 ± 0.12 with DLD1 [3] and 0.858 ± 0.18 with SW480 [4].

With `CCC(=O)C1(C)OC1C(C)CC(C)C1OC(=O)CC2(O)CC=C(C)C(O2)/C(C)=C/CCCC(OC2CC(OC(N)=O)C(O)C(C)O2)/C=C/C(C)C(O)C1C` (stereo not given) [Irumamycin], the values for the cell viability with DLD1 [1], in the assay on HCT116 and in the assay on SW480 [2] were 1.07 ± 0.099, 1.04 ± 0.035 and 1 ± 0.025, respectively. Moreover, the “TCF/Wnt firefly luciferase reporter signal” value with DLD1 [3] turned out to be 1.07 ± 0.078; in the assay with SW480 [4], 1.02 ± 0.034.

With `CNCCCC12CCC(c3ccccc31)c1ccccc12`, the cell viability with DLD1 [1] was found to be 1.07 ± 0.085; in the assay on HCT116, 1.085 ± 0.0071; with SW480 [2], 1.07 ± 0.071. The “TCF/Wnt firefly luciferase reporter signal” value with DLD1 [3] came to 1.04 ± 0.035; in the assay on SW480 [4] it was 1.1 ± 0.042.

`C[C@@H]1C[C@H]2[C@@H]3C[C@H](F)C4=CC(=O)C=C[C@]4(C)[C@@]3(F)[C@@H](O)C[C@]2(C)[C@@]1(O)C(=O)CO`: the cell viability is 1.05 ± 0.057 with DLD1 [1], 0.889 ± 0.02 in the assay with HCT116 and 1.03 ± 0.028 in the assay on SW480 [2]. Also, the figures for the “TCF/Wnt firefly luciferase reporter signal” value with DLD1 [3] and in the assay on SW480 [4] were 1.02 ± 0.14 and 0.986 ± 0.076, respectively.

Consider `CC(C)C[C@H]1NC(=O)[C@@H](NC(=O)c2ncccc2O)[C@@H](C)OC(=O)[C@H](c2ccccc2)N(C)C(=O)[C@H](C)NC(=O)[C@H]([C@@H](C)C(C)C)N(C)C(=O)CN(C)C(=O)[C@H]2C[C@@H](O)CN2C1=O` [Viridogrisein], for which the values for the cell viability in the assay with DLD1 [1], with HCT116 and in the assay on SW480 [2] were 1.04 ± 0.11, 0.954 ± 0.066 and 0.971 ± 0.11, respectively. In addition, the “TCF/Wnt firefly luciferase reporter signal” value in the assay on DLD1 [3] turned out to be 1.12 ± 0.021; in the assay on SW480 [4], 0.999 ± 0.073.

For `CC(c1cc2ccccc2s1)N(O)C(N)=O` (stereo not given), the cell viability was determined as 1.03 ± 0.067 with DLD1 [1], 1.02 ± 0.057 with HCT116 and 1.05 ± 0.035 with SW480 [2]. The “TCF/Wnt firefly luciferase reporter signal” value in the assay with DLD1 [3] stood at 1.13 ± 0.014; in the assay on SW480 [4], 0.946 ± 0.074.

On to `O=C1CCC(N2C(=O)c3ccccc3C2=O)C(=O)N1` (stereo not given), for which the cell viability in the assay with DLD1 [1] came to 0.939 ± 0.1; in the assay with HCT116, 0.972 ± 0.04; in the assay on SW480 [2], 0.953 ± 0.03. Besides, the “TCF/Wnt firefly luciferase reporter signal” value is 1.23 ± 0.16 with DLD1 [3] and 0.887 ± 0.018 with SW480 [4].

`COCC1=C(C(=O)OC(C)OC(=O)OC(C)C)N2C(=O)[C@@H](NC(=O)/C(=N\OC)c3csc(N)n3)[C@H]2SC1` (stereo not given in full): the cell viability with DLD1 [1] stood at 1.07 ± 0.085; with HCT116 it was 1.09 ± 0.085; in the assay on SW480 [2] it was 1.02 ± 0.028. Also, the “TCF/Wnt firefly luciferase reporter signal” value in the assay with DLD1 [3] is 1.01 ± 0.061; in the assay with SW480 [4], 0.999 ± 0.059.
